Results as given in PubChem BioAssay (EPA / NIEHS).
The source made the active and inactive calls. How the source made its calls: active means hit-call score of the fitted dose curve at least 0.9, where 1 is the maximum; inactive means score below 0.9.

Tests used:
[1] = read-out: Tissue plasminogen activator (tPA), PLAT (gene 5327); assay: BSK_BE3C_tPA: BioMAP Diversity Plus: BE3C Assay for Tissue plasminogen activator (tPA) Biomarker Activity (AID 2283041); conditions: primary human bronchial epithelial cells; actives raise or lower the signal
Outline: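 ELISA read-out of tPA on human primary bronchial epithelial cells, 24 h post-dosing; bidirectional fit vs DMSO negative control/baseline.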

[2] = read-out: Interleukin-8 (IL8), CXCL8 (gene 3576); assay: BSK_CASM3C_IL8: BioMAP Diversity Plus: CASM3C Assay for Interleukin-8 (IL8) Biomarker Activity (AID 2283042); conditions: primary human coronary artery smooth muscle cells; actives raise or lower the signal;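 further: IL-8 protein level quantified by ELISA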
[3] = read-out: Human Leukocyte Antigen - DR isotype (HLADR), HLA-DRA (gene 3122); assay: BSK_CASM3C_HLADR: BioMAP Diversity Plus: CASM3C Assay for Human Leukocyte Antigen - DR isotype (HLADR) Biomarker Activity (AID 2283043); conditions: primary human coronary artery smooth muscle cells; actives raise or lower the signal;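 further: cell-surface HLA-DR protein level quantified by ELISA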
[4] = read-out: Macrophage colony-stimulating factor (MCSF), CSF1 (gene 1435); assay: BSK_CASM3C_MCSF: BioMAP Diversity Plus: CASM3C Assay for Macrophage colony-stimulating factor (MCSF) Biomarker Activity (AID 2283044); conditions: primary human coronary artery smooth muscle cells; actives raise or lower the signal;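 further: M-CSF protein amount quantified by ELISA after 24 h exposure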
[5] = read-out: Low-density lipoprotein receptor (LDLR), LDLR (gene 3949); assay: BSK_CASM3C_LDLR: BioMAP Diversity Plus: CASM3C Assay for Low-density lipoprotein receptor (LDLR) Biomarker Activity (AID 2283045); conditions: primary human coronary artery smooth muscle cells; actives raise or lower the signal;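 further: LDLR protein level on the cell surface quantified by ELISA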
[6] = read-out: Monocyte Chemoattractant Protein-1 (MCP1), CCL2 (gene 6347); assay: BSK_CASM3C_MCP1: BioMAP Diversity Plus: CASM3C Assay for Monocyte Chemoattractant Protein-1 (MCP1) Biomarker Activity (AID 2283046); conditions: primary human coronary artery smooth muscle cells; actives raise or lower the signal;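 further: MCP-1 level quantified by ELISA 24 h after dosing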
[7] = BSK_CASM3C_Proliferation: Cell Proliferation Assessment in the BioMAP Diversity Plus: CASM3C Assay (AID 2283047); conditions: primary human coronary artery smooth muscle cells;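 further: sulforhodamine B total protein stain as relative cell number at 560 nm; sub-confluent cells exposed 48 h before staining; fitted both ways against DMSO so gain or loss of cell number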
[8] = read-out: Monokine induced gamma interferon (MIG), CXCL9 (gene 4283); assay: BSK_CASM3C_MIG: BioMAP Diversity Plus: CASM3C Assay for Monokine induced gamma interferon (MIG) Biomarker Activity (AID 2283048); conditions: primary human coronary artery smooth muscle cells; actives raise or lower the signal;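 further: MIG protein level measured by ELISA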
[9] = read-out: serum amyloid A (SAA), SAA1 (gene 6288); assay: BSK_CASM3C_SAA: BioMAP Diversity Plus: CASM3C Assay for serum amyloid A (SAA) Biomarker Activity (AID 2283049); conditions: primary human coronary artery smooth muscle cells; actives raise or lower the signal;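 further: SAA protein level quantified by ELISA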
[10] = BSK_CASM3C_SRB: Viability Assessment in the BioMAP Diversity Plus: CASM3C Assay (AID 2283050); conditions: primary human coronary artery smooth muscle cells;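 further: total protein by SRB staining as cytotoxicity measure in parallel cultures; cells exposed to compound for 24 h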
[11] = read-out: Thrombomodulin, THBD (gene 7056); assay: BSK_CASM3C_Thrombomodulin: BioMAP Diversity Plus: CASM3C Assay for Thrombomodulin Biomarker Activity (AID 2283051); conditions: primary human coronary artery smooth muscle cells; actives raise or lower the signal;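 further: thrombomodulin protein level measured by ELISA 24 h after dosing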
[12] = read-out: Tissue Factor, F3 (gene 2152); assay: BSK_CASM3C_TissueFactor: BioMAP Diversity Plus: CASM3C Assay for Tissue Factor Biomarker Activity (AID 2283052); conditions: primary human coronary artery smooth muscle cells; actives raise or lower the signal;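 further: cell surface tissue factor protein level read by ELISA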
[13] = read-out: Interferon-gamma inducible Protein 10 (IP10), CXCL10 (gene 3627); assay: BSK_hDFCGF_IP10: BioMAP Diversity Plus: hDFCGF Assay for Interferon-gamma inducible Protein 10 (IP10) Biomarker Activity (AID 2283053); conditions: primary human foreskin fibroblasts; actives raise or lower the signal
Outline: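 ELISA read-out of IP-10 (CXCL10) from primary human skin fibroblasts, 24 h after compound addition. Gain or loss of signal versus DMSO baseline, bidirectional curve fitting.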

[14] = read-out: Urokinase-type plasminogen activator receptor (uPAR), PLAUR (gene 5329); assay: BSK_CASM3C_uPAR: BioMAP Diversity Plus: CASM3C Assay for Urokinase-type plasminogen activator receptor (uPAR) Biomarker Activity (AID 2283054); conditions: primary human coronary artery smooth muscle cells; actives raise or lower the signal;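 further: cell-surface uPAR protein level quantified by ELISA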
[15] = read-out: Vascular cell adhesion molecule 1 (VCAM1), VCAM1 (gene 7412); assay: BSK_CASM3C_VCAM1: BioMAP Diversity Plus: CASM3C Assay for Vascular cell adhesion molecule 1 (VCAM1) Biomarker Activity (AID 2283055); conditions: primary human coronary artery smooth muscle cells; actives raise or lower the signal;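 further: VCAM-1 protein level quantified by ELISA on the cells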
[16] = read-out: Collagen III, COL3A1 (gene 1281); assay: BSK_hDFCGF_CollagenIII: BioMAP Diversity Plus: hDFCGF Assay for Collagen III Biomarker Activity (AID 2283056); conditions: primary human foreskin fibroblasts; actives raise or lower the signal
Outline: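 Human foreskin primary fibroblasts were exposed to test chemicals for 24 h, after which collagen III was quantified by ELISA. Activity was fitted bidirectionally against DMSO as negative control and baseline.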

[17] = read-out: Epidermal growth factor receptor (EGFR), EGFR (gene 1956); assay: BSK_hDFCGF_EGFR: BioMAP Diversity Plus: hDFCGF Assay for Epidermal growth factor receptor (EGFR) Biomarker Activity (AID 2283057); conditions: primary human foreskin fibroblasts; actives raise or lower the signal
Outline: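 ELISA readout of EGFR on human dermal fibroblasts (primary foreskin cells), 24 h post-dosing; bidirectional curve fit vs DMSO baseline, gain or loss of signal scored.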

[18] = read-out: Interleukin-8 (IL8), CXCL8 (gene 3576); assay: BSK_hDFCGF_IL8: BioMAP Diversity Plus: hDFCGF Assay for Interleukin-8 (IL8) Biomarker Activity (AID 2283058); conditions: primary human foreskin fibroblasts; actives raise or lower the signal
Outline: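 hDFCGF human dermal fibroblasts; 24 h chemical exposure; IL-8 by ELISA; bidirectional curve fit vs DMSO baseline; gain or loss of signal scored.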

[19] = BSK_hDFCGF_Proliferation: Cell Proliferation Assessment in the BioMAP Diversity Plus: hDFCGF Assay (AID 2283059); conditions: primary human foreskin fibroblasts;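 further: curves fitted for both rise and fall of signal versus DMSO baseline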
Outline: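 Total protein read at 560 nm after 0.1% SRB staining of TCA-fixed human skin fibroblasts, […]. Activity is fitted in both directions relative to DMSO as baseline.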

[20] = read-out: Macrophage colony-stimulating factor (MCSF), CSF1 (gene 1435); assay: BSK_hDFCGF_MCSF: BioMAP Diversity Plus: hDFCGF Assay for Macrophage colony-stimulating factor (MCSF) Biomarker Activity (AID 2283060); conditions: primary human foreskin fibroblasts; actives raise or lower the signal
Outline: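 Human foreskin primary fibroblasts were treated with test chemical for 24 h, and M-CSF was then measured by ELISA. Data were fitted bidirectionally against DMSO as the negative control and activity baseline.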

Measured: AC50

Clc1ccc(Cl)cc1
inactive: all assays above

Oc1ccc(Cl)cc1Cl
not listed: [20]
inactive: all other assays above

CCC(C)c1cc([N+](=O)[O-])cc([N+](=O)[O-])c1O (stereo not given)
active: [1] 1.28 µM | [3] 14.6 µM | [7] 33.7 µM | [10] 30.2 µM | [14] 31.3 µM | [19] 3.85 µM
not listed: [20]
inactive: all other assays above

C1CC2OC2CC1C1CO1 (stereo not given)
inactive: all assays above

Cc1cc2c3c(c1)C(c1ccccc1)=N[C@@H](NC(=O)c1ccncc1)C(=O)N3CC2
active: [19] 11.5 µM
inactive: all other assays above

ClC1=C(Cl)[C@]2(Cl)[C@@H]3[C@H]4C[C@H]([C@@H]5O[C@H]45)[C@@H]3[C@@]1(Cl)C2(Cl)Cl
active: [12] 7.07 µM | [19] 6.6 µM
inactive: all other assays above

Oc1ccc(C(c2ccc(O)cc2)(C(F)(F)F)C(F)(F)F)cc1
inactive: [2] | [3] | [4] | [6] | [8] | [12] | [14] | [17]
active: [1] 21.8 µM | [7] 20 µM | [9] 37.6 µM | [10] 27.9 µM | [11] 29.2 µM | [13] 16.6 µM | [15] 31 µM | [16] 13.1 µM | [18] 30.6 µM | [19] 12.4 µM | [20] 14.8 µM

O=C(NC(=O)c1c(F)cccc1F)Nc1cc(Cl)c(OC(F)(F)C(F)F)c(Cl)c1
not listed: [20]
inactive: all other assays above

CCCCCCCCOC(=O)c1ccccc1C(=O)OCCCCCCCC
inactive: all assays above

ClC1=C(Cl)[C@]2(Cl)[C@@H]3[C@@H]4C[C@@H]([C@H]5O[C@@H]45)[C@@H]3[C@@]1(Cl)C2(Cl)Cl
active: [9] 0.468 µM | [19] 8.97 µM
not listed: [7]
inactive: all other assays above

CCOC(=O)C(O)(c1ccc(Cl)cc1)c1ccc(Cl)cc1
active: [7] 30 µM | [10] 29.5 µM | [11] 15 µM | [13] 28.5 µM | [15] 20 µM | [16] 30.2 µM | [19] 30.9 µM | [20] 20 µM
inactive: all other assays above
